# Assay outcomes as filed in PubChem BioAssay.
# HT1080 IDH1KD tx = HT-1080 IDH1 knockdown cell toxicity (counter line); AID 686971; HT-1080 IDH1 knockdown viability, ATP luminescence, 48 h; 360,000 compounds, 2% hits; Potency, µM (series often up to 46.1 µM), for the others: at the top dose activity, negative = toxicity, most hits filed as cytotoxic;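 further: 0% = DMSO wells and -100% = cell-free medium wells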
#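 Using the IDH1-knockdown HT-1080 line run in the same batch and compound series as the NT line, viability after 48 h at 37 °C was determined by CellTiter-Glo luminescence and expressed as % activity.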
# HT1080NT lethal = kills 2HG-producing HT-1080-NT fibrosarcoma cells; HT-1080-NT fibrosarcoma viability, CellTiter-Glo ATP luminescence, 48 h; Potency, µM (top dose mostly 46.1 µM), for the others: at the highest dose activity, negative = less viability, hits mostly cytotoxic; 360,000 compounds, 1.6% hits;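 further: NT is the 2HG producing partner of a matched IDH1 knockdown line; 0% = DMSO-treated cells and -100% = media-only wells without cells; nearly all actives have a fitted effect of over 55% in size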
#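 Read-out is CellTiter-Glo luminescence after 10 minutes at room temperature, following 48 hours' compound treatment of HT-1080-NT cells (750 cells/well, RPMI, 5% FBS, 37 degrees C).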
# KB-V1 cytotox = KB-V1 MDR subline cytotoxicity; KB-V1 MDR cells viability, CellTiter-Glo, 72 h; Potency, µM (doses to about 46.1 µM), usual class: cytotoxic; 400,000 compounds, 3.4% hits; AID 1347076; further: nearly all actives have a fitted effect of over 60% in size
#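 Compound-treated KB-V1 multidrug-resistant cells, 72 h, 37 degrees C; viability by CellTiter-Glo. Fitted qHTS curves give the values.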
# KB-3-1 tox = kills parental KB-3-1 adenocarcinoma cells; KB-3-1 viability, CellTiter-Glo ATP luminescence, 72 h; Potency, µM (top dose mostly 46.1 µM), usual class: cytotoxic; 400,000 compounds, 1.4% hits; AID 1347075; further: nearly all actives have a fitted effect of over 60% in size
#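 Using CellTiter-Glo luminescence, growth of non-resistant KB-3-1 adenocarcinoma cells is assessed 72 h after pin-tool compound addition at 37 °C. Normalized responses across the concentration series yield fitted curves.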
# Numbers without * were called inactive; i = inactive; ? = inconclusive; / = not tested or not shown. This is a sample that favours compounds with a hit; in the whole collection about 5.7% have one here. The call rests on the fitted dose curve; in most records, active means well fitted curve in the direction sought with a large enough effect; inconclusive means small, poorly fitted or top-dose-only effect, or another doubt; inactive means no such curve, though single readings can be large; an effect the other way counts as inactive or inconclusive. Unless noted, on the % scale 0 is the no-effect control and ±100 the full control effect; potency means the concentration at half of the fitted maximal effect.
SMILES,HT1080 IDH1KD tx,HT1080NT lethal,KB-V1 cytotox,KB-3-1 tox
COCC(C)NC(C(=O)Nc1ccc(Cl)c([N+](=O)[O-])c1)c1ccccc1 (configuration not stated),-5.5%,-0.6%,16.4µM*,i
COc1ccccc1N1CCN(C(c2ccc(Cl)cc2)c2nnnn2C(C)(C)C)CC1 (configuration not stated),-27.4%,-24.7%,18.4µM*,?
O=C1NC2(CCCCC2)NN1c1ccccc1,5.17µM*,?,i,i
Cc1ccc(Nc2ncnc3sc(C)c(C)c23)cc1,-22.9%,?,?,i
CC(=O)NC(C)c1cc(F)c2cccnc2c1O (configuration not stated),/,/,i,i
Cc1ccc(N2C(N)=NC(N)=NC2(C)C)c(C)c1,20.6µM*,?,i,i
Cc1ccc(NC(=O)c2ccc(NC(=O)c3ccccc3)cc2)cc1C,?,?,18.4µM*,23.1µM*
COc1ccc(-c2cn[nH]c2-c2ccc(OCc3ccc([N+](=O)[O-])cc3)cc2O)cc1OC,-23.6%,-22.0%,4.11µM*,?
COc1ccc(-c2noc(CSc3nnc(C)n3-c3ccc(F)cc3)n2)cc1,/,/,i,i
O=C(COc1ccc(Cl)cc1)Nc1ccc(N2CCN(C(=O)c3ccco3)CC2)cc1,-11.1%,?,13µM*,?
CCCN(CCC)Cc1c(C(=O)N/N=C/c2c[nH]c3ccccc23)nnn1-c1nonc1N,29.1µM*,?,i,i
N=C1/C(=C/c2cccn2Cc2ccc(Cl)cc2)C(=O)N=C2SC=CN12,20.6µM*,16.4µM*,i,i
CCOC(=O)c1cccc(NC(=O)CCn2c(-c3ccc(F)cc3)cc(C(=O)OCC)c2C)c1,/,/,?,i
CCc1ccc2oc(-c3ccc(C)c(NC(=O)COc4ccc(Cl)cc4)c3)nc2c1,/,/,i,i
CC(=O)N1CCc2c(sc3c2c(=O)n(CCc2ccccc2)c(=O)n3Cc2ccc(Cl)cc2)C1,/,/,?,20.6µM*
Cc1ccc(NC(=O)Cn2c(=O)n(Cc3ccco3)c(=O)c3sc4ccccc4c32)cc1C,/,/,i,i
O=C(CSc1nc2c([nH]c3ccccc32)c(=O)n1-c1cccc(C(F)(F)F)c1)N1CCc2ccccc21,/,/,?,i
CC1CCN(C(=O)CSc2ccc(-c3ccc(F)cc3)nn2)CC1,-1.0%,0.9%,16.4µM*,?
FC(F)(F)c1ccccc1NC(=S)N1CCc2ccccc2C1,?,-2.5%,?,i
CC(=O)N1c2ccc(C)cc2Sc2c1ccc1ccccc21,-25.0%,?,i,i
COCCCNC(=S)N1CCN(c2nc3ccccc3s2)CC1,-0.1%,20.9%,14.6µM*,?
OC(CN1CCCC1)c1ccccc1 (configuration not stated),/,/,i,i
CC1CCC/C(=C(\C#N)c2nc(-c3cc4ccccc4oc3=O)cs2)C1 (configuration not stated),-1.5%,-6.0%,8.2µM*,?
COc1ccc2c(c1)C1C=CCC1C(c1cc3c(cc1Br)OCO3)N2 (configuration not stated),10µM*,10µM*,i,?
Cn1nc(-c2ccccn2)nc2c(=O)n(C)c(=O)nc1-2,1.64µM*,1.84µM*,i,?
SMILES,HT1080 IDH1KD tx,HT1080NT lethal,KB-V1 cytotox,KB-3-1 tox
Cc1ccc(CNC(=O)Cn2nc(N3CCN(c4ccccc4)CC3)ccc2=O)cc1,/,/,?,i
O=C(CSc1ncn[nH]1)Nc1ccccc1-c1ccccc1,-8.3%,0.1%,?,i
O=C(Nc1ncc(Cc2ccccc2)s1)c1cccs1,?,-27.8%,?,?
O=c1c(Cl)c(Cl)cnn1Cc1ccccc1Cl,18.4µM*,?,i,?
COc1cc(-c2cc(C(=O)Nc3ccccc3N3CCOCC3)c3ccccc3n2)cc(OC)c1OC,8.6%,0.7%,9.2µM*,i
CCN(Cc1cccc(S(=O)(=O)O)c1)c1ccc(C(=C2C=CC(=[N+](CC)Cc3cccc(S(=O)(=O)O)c3)C=C2)c2ccccc2S(=O)(=O)[O-])cc1,/,/,i,i
CCOC(=O)/C=c1\s/c(=C\c2ccc3cc(OC)ccc3c2)c(=O)n1CC(=O)NCc1ccc2c(c1)OCO2,9.0%,12.2%,?,18.4µM*
